Entries with a potency or affinity are not part of this list. The source made the active and inactive calls.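 Rule for the calls: active = compounds lowering cell ATP signal with a fitted half-effect dose at most twice the top valid dose; inconclusive = flat curve with 30 to 70% signal loss, or bad fit; inactive = wrong direction, flat within 30%, or weaker than limit.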
Assay: viability loss in HEK293 kidney cells – cell-based, cherry-picks, set 5, cytotoxicity control, dose response (AID 1053117);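 note: more negative means greater loss of ATP signal and more cytotoxicity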
Conditions: HEK293T viability, CellTiter-Glo ATP luminescence, 72 h; series mostly up to 26 µM; activity change, negative = cytotoxicity: at the top concentration

SMILES | activity change, negative = cytotoxicity
C[C@@H]1CN([C@H](C)CO)C(=O)c2cc(-c3ccccc3)cnc2O[C@H]1CN(C)Cc1ccccc1 | -6.15% (inactive)
O=C(Nc1ccccc1F)N1C[C@H]2[C@@H](c3ccccc31)[C@H](CO)N2C(=O)C1CC1 | -4.41% (inactive)
Cc1ccc(NC(=O)COC(=O)c2cc(Cl)ccc2[N+](=O)[O-])c(C)c1 | -3.62% (inactive)
C[C@@H]1CN([C@H](C)CO)C(=O)c2cc(-c3ccccc3)cnc2O[C@@H]1CN(C)Cc1ccccc1 | -14.5% (inactive)
CC(C)(C)[S@@](=O)N1Cc2cc(C(=O)NCc3ccccc3F)nc(-c3cccc(-c4cncnc4)c3)c2[C@H]1CCO | -17.1% (inactive)
COCC(=O)Nc1ccc2c(c1)C(=O)N(C)[C@@H]1CC[C@@H](CC(=O)NCc3ccccc3Cl)O[C@H]1CO2 | -10.4% [at 23.5 µM] (inactive)
CC1(C)Cc2c(C#N)c(SCC(=O)c3ccccc3)nc(N3CCOCC3)c2CS1 | 3.32% (inactive)
Cc1ccc([N+](=O)[O-])cc1NC(=O)CN(C(=O)c1ccccc1Cl)C1CCCCC1 | -5.77% (inactive)
Cc1cc(C)c(S(=O)(=O)Nn2cnnc2)c(C)c1 | -20.2% (inactive)
C[C@@H]1CN([C@H](C)CO)C(=O)c2cc(NC(=O)C3CCCCC3)ccc2O[C@@H]1CN(C)Cc1ccc(-c2ccccc2)cc1 | -12.7% (inactive)
C[C@@H]1CN([C@@H](C)CO)C(=O)c2cc(NC(=O)CCCN(C)C)ccc2O[C@H]1CN(C)Cc1ccc(-c2ccccc2)cc1 | -21.1% (inactive)
C[C@@H]1CN([C@@H](C)CO)C(=O)c2cccc(NC(=O)Nc3ccc(C(F)(F)F)cc3)c2O[C@H]1CN(C)C(=O)Nc1cccc2ccccc12 | -26.5% (inactive)
c1ccc2[nH]c(SCc3cn4cccnc4n3)nc2c1 | 8.44% (inactive)

From PubChem BioAssay AID1053117 (Broad Institute, 2014)
